Screening data (PubChem)
Compounds with a hit are over-represented: about 2.9% of the library has one in this group of screens.
HSF1 activator: HSF-1 activators, primary screen, NIH3T3-HGL cells, MG132 stress, luminescence, single point | AID 504408, 2011 | 300,000 compounds, 1.7% hits | NIH3T3-HGL HSF-1 luciferase reporter, 8 h; 100% = twice DMSO control signal | activation, % at 9 µM;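 active = mean replicate activation of at least 50% with a set share of replicates each reaching 50%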;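 note: 0% = median of the neutral control wells and 100% = twice that signal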
S1P3 antag: S1P3 receptor antagonists, primary screen, cell-based | inhibition, % at 4.98 µM | AID 485, 2006 | 170,000 compounds, 0.27% hits | CHO S1P3 NFAT-BLA reporter, FRET fluorescence, antagonist mode;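 active = inhibition above the plate cutoff, the mean inhibition of test wells on that plate plus 3 SD, cut at about 28% in these data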;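 note: cells challenged with S1P at its EC80 of 0.8 µM; blue over green emission ratio from cleaved BLA substrate after 4 h stimulation; 0% = S1P-stimulated wells and 100% = unstimulated DMSO-only wells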
HSF1 inh: HSF1 inhibitors in luciferase reporter cells, primary screen, cell-based, NIH3T3, luminescence | activity change, negative = inhibition, % at 7.5 µM (by protocol) | 300,000 compounds, 0.77% hits | NIH3T3-HGL HSE-luciferase, MG132-induced, luminescence 8 h; hits give low values | AID 2098, 2009;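 active = more than half of replicate wells show activity change below -50%, luminescence cut by over half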;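 note: luciferase reports HSF-1 transcriptional activity via heat shock element; 0% = median of DMSO wells and -100% = zero luminescence signal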
S1P4 antag: S1P4 receptor antagonists, primary screen, cell-based; Sphingosine 1-phosphate receptor 4 (Homo sapiens), O95977; S1P4-expressing cells, antagonist mode, reporter read-out; inhibition, % at 4.98 µM; 220,000 compounds, 0.26% hits; in the data active = inhibition above about 29%;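 note: 0% = wells stimulated with agonist and 100% = vehicle wells without agonist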
Target sequence (O95977 whole entry, looked up): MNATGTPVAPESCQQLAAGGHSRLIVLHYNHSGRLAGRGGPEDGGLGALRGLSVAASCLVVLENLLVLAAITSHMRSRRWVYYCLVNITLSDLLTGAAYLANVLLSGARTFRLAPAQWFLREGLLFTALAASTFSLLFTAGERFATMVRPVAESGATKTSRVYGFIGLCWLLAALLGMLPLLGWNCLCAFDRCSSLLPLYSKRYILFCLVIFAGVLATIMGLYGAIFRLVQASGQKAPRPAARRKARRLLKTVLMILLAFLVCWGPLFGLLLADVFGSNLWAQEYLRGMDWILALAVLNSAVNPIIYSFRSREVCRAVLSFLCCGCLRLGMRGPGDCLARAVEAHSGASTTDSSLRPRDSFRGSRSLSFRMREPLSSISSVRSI
S1P4 agonist: S1P4 receptor agonists, primary screen, cell-based; AID 1509, 2009; 220,000 compounds, 0.35% hits; S1P4-expressing cell line, agonist reporter assay; Sphingosine 1-phosphate receptor 4 (Homo sapiens), O95977; activation, % at 4.98 µM; in the data active = activation above about 11%;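 note: 0% = DMSO vehicle and 100% = reference agonist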
Hsp70 activator: Hsp70 transcriptional activators, primary screen, cell-based, HeLa, Hsp70 promoter luciferase, luminescence, 10 µM; 200,000 compounds, 0.04% hits; activation, % at 10 µM; HeLa Hsp70 promoter luciferase reporter; scaled: vehicle 0, proteasome-inhibitor control 100%;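 active = activation above the mean across all tested compounds plus 3 SD, cutoff set per campaign, cut at about 5.5% in these data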;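 note: 100% = MG132 at 30 µM as the positive control and 0% = DMSO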
* hit, by the source's call; ? = inconclusive; nt = no result given.

SMILES	HSF1 activator	S1P3 antag	HSF1 inh	S1P4 antag	S1P4 agonist	Hsp70 activator
COc1cccc(NC(=O)c2cc3ccccc3o/c2=N\O)c1	?	nt	43.7	nt	nt	nt
Cc1cccc(C)c1N1CCN(c2ccc3nnc(C(F)(F)F)n3n2)CC1	129.3*	nt	88.2	-4.4	-3.2	0.3
COc1ccc(OCc2nc(C#N)c(NCCCn3ccnc3)o2)cc1	-10.5	-13.9	0.7	-14.9	0.8	-0.2
CC1CCCN(C(=O)C2(NC(=O)Nc3cccc(F)c3)CCCCC2)C1 (stereo unspecified)	-89.5	2.8	-86.1*	8.5	-1.5	-0.3
O=C(COC(=O)c1cc[n+]([O-])cc1)Nc1cccc(Cl)c1Cl	-70.5	-29.1	-66.4*	-12.7	2.4	-0.3
Cc1c(N=C2SCC(=O)N2/N=C/c2ccccc2Cl)c(=O)n(-c2ccccc2)n1C	8.8	nt	4.8	5.2	-2.3	-0.2
Cc1cccnc1NCc1ccc(O)c2ncccc12	-12.3	-34.1	-11.7	-26.2	2.0	0.1
Cc1ccc(C)c2[nH]c(=O)c(CN(Cc3ccco3)C(=S)NCC3CCCO3)cc12 (stereo unspecified)	76.8*	9.5	57.2	-21.0	1.5	0.1
CSC(=NC#N)N1CCN(c2ccc(Cl)cc2)CC1	55.9*	nt	27.3	6.9	-1.3	-0.1
CCCCc1ccc(NS(=O)(=O)c2c(C)n(C)c(=O)n(C)c2=O)cc1	63.6*	nt	27.2	nt	nt	nt
Oc1ccc2ccccc2c1/C=N/Nc1nnc(-c2ncc[nH]2)c2ccccc12	-8.5	nt	-10.4	-17.4	-1.8	-0.3
Cc1cccc(C)c1OCc1nc2ccccc2c(=O)n1/N=C/c1ccc(OCC(=O)O)cc1	52.8*	-13.8	22.5	-15.8	1.6	0.2
COC(=O)C(C)Sc1ncnc2c1nnn2-c1ccc(F)cc1 (stereo unspecified)	125.9*	-25.1	88.2	-2.1	1.1	0.0
Cc1ccc(OCCOCCOc2cccc3cccnc23)c(Br)c1	76.6*	-4.7	29.9	4.4	0.8	0.1
CC(CCc1ccccc1)NC(=O)c1cccc([N+](=O)[O-])c1 (stereo unspecified)	-65.7	3.8	-52.5*	-13.3	1.6	-0.1
COC(=O)c1ccccc1NC1=C/C(=N\S(=O)(=O)c2cccs2)c2ccccc2C1=O	39.6	nt	33.4	-4.3	0.3	-0.1
Cc1ccc(C(=O)N2CCN(c3ccccn3)CC2)cc1Cl	12.7	nt	1.1	nt	nt	nt
CNC(=O)/C(C#N)=C/c1ccc(-c2ccc(Cl)cc2)o1	73.1*	12.8	29.9	5.7	0.5	-0.3
O=C(CN1C(=O)NC2(CCCC2)C1=O)N1CCN(c2ccccc2O)CC1	-2.9	nt	-2.8	nt	nt	nt
Cc1ccc(CN2C(=O)C(Cc3ccccc3)Nc3ncnc(N4CCN(c5ccccc5)CC4)c32)cc1 (stereo unspecified)	24.5	nt	6.4	nt	nt	nt
N#C/C(=C\c1ccc([N+](=O)[O-])cc1)c1nc(C2CC2)cs1	56.7*	-10.2	46.0	-5.5	2.4	-0.2
Cc1cc(C(=O)CSc2nnc(-c3cccnc3)n2-c2ccccc2F)c(C)n1C	14.1	-8.7	-0.5	-54.1	27.1*	-0.2
Cc1ccc(CNC(=O)C2CCC(=O)N(Cc3ccc(Cl)cc3)C2)cc1F (stereo unspecified)	56.0*	nt	15.5	nt	nt	nt
O=C1C=C(Nc2ccccc2)C(=O)c2ccccc21	95.6*	-3.7	61.0	5.1	0.3	0.1
CCOc1ccc2ccccc2c1CNCCc1ccc(S(N)(=O)=O)cc1	4.4	nt	0.7	nt	nt	nt
SMILES	HSF1 activator	S1P3 antag	HSF1 inh	S1P4 antag	S1P4 agonist	Hsp70 activator
COc1ccc(C2NC(=O)CCC2[N+](=O)[O-])c(OC)c1 (stereo unspecified)	55.9*	nt	16.2	nt	nt	nt
COc1ccc(C(C(=O)NC2CCCC2)N(CCO)C(=O)Cn2nnc(-c3ccc(C)o3)n2)cc1OC (stereo unspecified)	-14.8	nt	-0.1	nt	nt	nt
C/C=C/c1c(F)c(F)c(Oc2ccc(C(=O)O)cc2)c(F)c1F	124.8*	nt	86.7	0.7	-1.1	-0.2
O=C1c2cccc3cccc(c23)C(=O)N1c1nccs1	nt	13.5	nt	5.1	2.6	0.0
CCN(CC)C(=O)Cn1cc(SCC(=O)NC2CCCC2)c2ccccc21	1.1	-5.5	10.4	-5.5	0.5	0.0
COc1ccc(C2Nc3ccccc3C(=O)N2c2ccc(C)cc2)cc1Cn1nc(C)c([N+](=O)[O-])c1C (stereo unspecified)	32.0	nt	24.1	-14.5	-0.3	0.2
CN(CC(=O)Nc1ccc(F)cc1)C(=O)COC(=O)CCN1C(=O)C2CC=CCC2C1=O (stereo unspecified)	9.1	nt	-6.3	nt	nt	nt
OCC[C@@H]1C[C@H](O)[C@@H](O)[C@]2(Cc3ccccc3CCO2)O1	-24.5	nt	-6.4	nt	nt	nt
CS/C(N)=N/N=C/c1cc(C)ccc1O	139.9*	-11.5	86.2	-7.1	-2.0	nt
COc1ccc(COc2ccc(C3C(S(=O)(=O)c4ccccc4)CON3C)cc2OC)cc1 (stereo unspecified)	6.5	-4.2	-11.0	1.1	-0.7	0.1
Fc1ccc(CNC2CCN(Cc3ccccc3)CC2)cc1	-1.1	nt	-1.4	nt	nt	nt
CC1CC(C)CN(C(=O)c2ccc3c(c2)N(Cc2ccccc2)CCS3)C1 (stereo unspecified)	64.0*	nt	35.1	-15.8	-0.1	-0.2
COc1cc2c(cc1OC)CN(CC(=O)Nc1cccc(C(F)(F)F)c1)CC2	-11.4	nt	-8.4	nt	nt	nt
COc1cc(Cl)c(C)cc1NC(=O)c1ccc2c(SCC(=O)O)c3c(nc2c1)CCCC3	6.1	6.8	2.0	-3.1	1.8	-0.3
CC(C)n1cc(/C=N/NC(=O)COc2cccc3cccnc23)c2ccccc21	77.7*	-4.3	22.1	-22.8	1.5	-0.2
Cc1nnc(N2C(=O)c3cccc4cccc(c34)C2=O)s1	-63.3	nt	-55.1*	-108.5	-4.4	-0.6
COc1ccc(-c2nc(CCl)cs2)cc1OC	14.3	-8.2	-4.3	-18.6	1.4	0.2
C/C(=N\NC(=O)c1nnn(-c2nonc2N)c1C(C)C)c1ccc2ccccc2c1	-1.5	nt	-4.8	nt	nt	nt
CC(O)[C@H]1CNC(=O)C(=O)N1CC(C)(C)C (stereo partly specified)	-17.4	nt	-4.4	nt	nt	nt
O=C(Nc1ccccc1)C1=C[C@@H](c2ccc(Br)cc2)C[C@@H](OCCCCO)O1	23.3	-12.4	4.8	8.6	-1.5	0.1
O=C(N/N=C/c1cc2c(cc1Br)OCO2)c1ccccn1	60.1*	-1.3	30.7	-24.8	0.9	nt
CCc1ccc(C(=O)NNc2ccc(F)cc2F)cc1	-2.9	11.6	-8.9	-5.8	-0.8	nt
Cc1ccc(Nc2cc(C)nc(-c3ccccc3O)n2)cc1	31.6	nt	17.7	0.6	3.2	-0.1
COCCN(Cc1cn[nH]c1-c1ccc2cc(OC)ccc2c1)C(C)C	56.3*	nt	37.8	nt	nt	nt
O=C(CSc1ccc(-c2nc3ccccc3[nH]2)cn1)Nc1ccc(S(=O)(=O)NC2CC2)cc1	51.4*	-5.7	25.9	-10.7	3.1	-0.2
